Assay results: the supplement of paper PMC10849652
About 7,900 targets were measured; listed, in parts, are those with a hit and a random draw of the rest. About 0.6% of all pairs of compound and target were hits. Values without a mark were called inactive.

Experiments:
Assay in all cases: log2 fold change, soluble protein after heating vs DMSO (PISA); higher = thermal stabilisation; K562 cells, 10 uM, 30 min; active = over 0.2 and 3.5 SD of the protein, either way, in both replicates (recomputed)
[1] = compound: CN1CCN(CCOc2cc(OC3CCOCC3)c3c(Nc4c(Cl)ccc5c4OCO5)ncnc3c2)CC1 [saracatinib]
Summary of the method: (§1)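 Aliquots of K562 cells (2×10^6 cells/mL) treated with 10 μM compound for 30 min were heated for 3 min over 48°C-58°C. After pooling and extraction in PBS with 0.5% NP-40 at 4°C, soluble protein from a 21,000xg, 90 min spin was quantified by TMTpro 16plex LC-MS/MS with channel sums equalised. Thermal stability is expressed against control samples, from duplicates, as a log2 fold change.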

[2] = compound: CN1CCN(c2nc(C3=C(c4c[nH]c5ccccc45)C(=O)NC3=O)c3ccccc3n2)CC1 [sotrastaurin]
Summary of the method: as §1

[3] = compound: CNC(=O)C1=CC=CC=C1NC2=NC(=NC=C2Cl)NC3=C(C=C(C=C3)N4CCOCC4)OC
Summary of the method: as §1

[4] = compound: CNc1nc(-c2ccc3c(N)n[nH]c3c2)cc(N2C[C@@H](C(=O)NC3CCCCC3)CC[C@H]2C)n1
Summary of the method: as §1

[5] = compound: COC1=CC=C(C=C1)CN2C=CC3=C2C=C(C=C3)C(=O)NO
Summary of the method: as §1

[6] = compound: CON(C)C(=O)N1N=C(c2cc(F)ccc2F)S[C@@]1(CCCN)c1ccccc1 [filanesib]
Summary of the method: as §1

[7] = compound: COc1cc(Nc2ncc3c(n2)-c2ccc(Cl)cc2C(c2c(F)cccc2OC)=NC3)ccc1C(=O)O [alisertib]
Summary of the method: as §1

[8] = compound: COc1cc2nc(-c3cc(F)ccc3O)nc(N[C@@H]3CNC[C@H]3C(C)(C)O)c2cc1OC
Summary of the method: as §1

[9] = compound: COc1cc2ncnc(Nc3ccc(F)c(Cl)c3)c2cc1OCCCN1CCOCC1 [gefitinib]
Summary of the method: as §1

[10] = compound: COc1cccc2cc(-c3nc([C@H]4CC[C@H](C(=O)O)CC4)n4ncnc(N)c34)[nH]c12
Summary of the method: as §1

[11] = compound: CS(=O)(=O)CCNCc1ccc(-c2ccc3ncnc(Nc4ccc(OCc5cccc(F)c5)c(Cl)c4)c3c2)o1 [lapatinib]
Summary of the method: as §1

[12] = compound: CS(=O)(=O)N1CCN(Cc2cc3nc(-c4cccc5[nH]ncc45)nc(N4CCOCC4)c3s2)CC1 [pictilisib]
Summary of the method: as §1

[13] = compound: CN1CCc2c(c3ccccc3n2Cc2ccc(C(=O)NO)cc2)C1 [Tubastatin A]
Summary of the method: as §1

[14] = compound: CNCc1ccc(-c2[nH]c3cc(F)cc4c3c2CCNC4=O)cc1 [rucaparib]
Summary of the method: as §1

[15] = compound: COC(=O)N[C@@H](C)CNc1nccc(-c2cn(C(C)C)nc2-c2cc(Cl)cc(NS(C)(=O)=O)c2F)n1 [encorafenib]
Summary of the method: as §1

[16] = compound: COc1cc(C(=O)O)ccc1NC(=O)[C@@H]1N[C@@H](CC(C)(C)C)[C@](C#N)(c2ccc(Cl)cc2F)[C@H]1c1cccc(Cl)c1F [idasanutlin]
Summary of the method: as §1

[17] = compound: CNC(=O)c1ccc(Nc2ncc(C(F)(F)F)c(NCc3nccnc3N(C)S(C)(=O)=O)n2)cc1 [defactinib]
Summary of the method: as §1

[18] = compound: COC(=O)[C@H](CCSC)NC(=O)C1=C(C=C(C=C1)NC[C@H](CS)N)C2=CC=CC=C2
Summary of the method: as §1

[19] = compound: CN1CC[C@H](c2c(O)cc(O)c3c(=O)cc(-c4ccccc4Cl)oc23)[C@H](O)C1 [alvocidib]
Summary of the method: as §1

[20] = compound: CO[C@H]1C[C@@H]2CC[C@@H](C)[C@@](O)(O2)C(=O)C(=O)N2CCCC[C@H]2C(=O)O[C@H]([C@H](C)C[C@@H]2CC[C@H](n3cnnn3)[C@H](OC)C2)CC(=O)[C@H](C)/C=C(\C)[C@@H](O)[C@@H](OC)C(=O)[C@H](C)C[C@H](C)/C=C/C=C/C=C/1C [zotarolimus]
Summary of the method: as §1

UniProt Q13825, sequence (Q13825 whole entry, looked up): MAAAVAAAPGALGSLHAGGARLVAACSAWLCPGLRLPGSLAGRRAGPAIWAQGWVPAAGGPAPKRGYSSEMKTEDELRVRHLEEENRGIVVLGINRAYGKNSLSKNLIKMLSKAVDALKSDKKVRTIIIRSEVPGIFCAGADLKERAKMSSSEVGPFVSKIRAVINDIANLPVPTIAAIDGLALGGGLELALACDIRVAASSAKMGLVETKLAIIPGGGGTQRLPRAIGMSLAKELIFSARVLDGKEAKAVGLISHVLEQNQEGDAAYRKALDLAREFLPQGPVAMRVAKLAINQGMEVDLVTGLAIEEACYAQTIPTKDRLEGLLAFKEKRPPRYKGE
UniProt P42331, sequence (P42331 whole entry, looked up): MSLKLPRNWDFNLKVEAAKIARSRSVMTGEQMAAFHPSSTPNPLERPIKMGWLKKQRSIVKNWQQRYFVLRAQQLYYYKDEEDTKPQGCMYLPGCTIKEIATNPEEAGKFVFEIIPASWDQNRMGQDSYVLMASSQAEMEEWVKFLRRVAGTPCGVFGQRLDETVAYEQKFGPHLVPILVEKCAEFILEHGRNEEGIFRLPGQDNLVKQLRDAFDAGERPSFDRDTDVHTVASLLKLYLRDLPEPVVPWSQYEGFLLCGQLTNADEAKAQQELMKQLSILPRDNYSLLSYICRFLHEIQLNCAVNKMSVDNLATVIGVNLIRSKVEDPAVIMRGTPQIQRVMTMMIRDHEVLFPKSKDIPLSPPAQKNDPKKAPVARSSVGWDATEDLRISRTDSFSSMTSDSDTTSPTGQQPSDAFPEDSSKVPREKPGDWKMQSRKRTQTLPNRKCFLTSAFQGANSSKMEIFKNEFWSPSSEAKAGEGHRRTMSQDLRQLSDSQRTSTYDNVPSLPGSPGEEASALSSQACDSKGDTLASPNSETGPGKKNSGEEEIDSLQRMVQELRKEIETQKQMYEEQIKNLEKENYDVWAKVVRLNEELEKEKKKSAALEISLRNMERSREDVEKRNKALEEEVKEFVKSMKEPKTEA
UniProt P40617, sequence (P40617 whole entry, looked up): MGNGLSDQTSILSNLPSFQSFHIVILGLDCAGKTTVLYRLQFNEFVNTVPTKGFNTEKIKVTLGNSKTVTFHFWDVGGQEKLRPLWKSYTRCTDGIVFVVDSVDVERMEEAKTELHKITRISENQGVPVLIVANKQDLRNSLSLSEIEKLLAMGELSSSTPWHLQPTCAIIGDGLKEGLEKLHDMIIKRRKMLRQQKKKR
UniProt Q8IUR7, sequence (Q8IUR7 whole entry, looked up): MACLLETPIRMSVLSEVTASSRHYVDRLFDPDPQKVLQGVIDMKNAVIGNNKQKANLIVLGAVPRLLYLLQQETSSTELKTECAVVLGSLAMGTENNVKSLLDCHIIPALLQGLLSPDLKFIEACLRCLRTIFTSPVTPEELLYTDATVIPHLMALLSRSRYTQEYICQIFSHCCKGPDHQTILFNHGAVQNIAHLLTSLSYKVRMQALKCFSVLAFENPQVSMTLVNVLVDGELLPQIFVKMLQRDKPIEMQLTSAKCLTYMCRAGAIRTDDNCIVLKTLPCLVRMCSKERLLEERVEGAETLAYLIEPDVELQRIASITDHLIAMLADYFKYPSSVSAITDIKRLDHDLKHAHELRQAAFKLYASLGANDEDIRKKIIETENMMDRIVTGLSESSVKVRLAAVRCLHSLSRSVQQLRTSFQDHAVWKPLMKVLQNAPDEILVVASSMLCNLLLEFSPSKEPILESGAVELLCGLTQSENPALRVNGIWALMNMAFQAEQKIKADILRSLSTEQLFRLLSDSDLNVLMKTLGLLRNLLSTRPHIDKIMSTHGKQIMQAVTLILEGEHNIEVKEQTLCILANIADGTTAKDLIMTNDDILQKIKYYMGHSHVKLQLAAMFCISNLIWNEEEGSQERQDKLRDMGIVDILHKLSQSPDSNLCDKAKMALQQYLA
UniProt P78363, sequence (P78363 whole entry, looked up): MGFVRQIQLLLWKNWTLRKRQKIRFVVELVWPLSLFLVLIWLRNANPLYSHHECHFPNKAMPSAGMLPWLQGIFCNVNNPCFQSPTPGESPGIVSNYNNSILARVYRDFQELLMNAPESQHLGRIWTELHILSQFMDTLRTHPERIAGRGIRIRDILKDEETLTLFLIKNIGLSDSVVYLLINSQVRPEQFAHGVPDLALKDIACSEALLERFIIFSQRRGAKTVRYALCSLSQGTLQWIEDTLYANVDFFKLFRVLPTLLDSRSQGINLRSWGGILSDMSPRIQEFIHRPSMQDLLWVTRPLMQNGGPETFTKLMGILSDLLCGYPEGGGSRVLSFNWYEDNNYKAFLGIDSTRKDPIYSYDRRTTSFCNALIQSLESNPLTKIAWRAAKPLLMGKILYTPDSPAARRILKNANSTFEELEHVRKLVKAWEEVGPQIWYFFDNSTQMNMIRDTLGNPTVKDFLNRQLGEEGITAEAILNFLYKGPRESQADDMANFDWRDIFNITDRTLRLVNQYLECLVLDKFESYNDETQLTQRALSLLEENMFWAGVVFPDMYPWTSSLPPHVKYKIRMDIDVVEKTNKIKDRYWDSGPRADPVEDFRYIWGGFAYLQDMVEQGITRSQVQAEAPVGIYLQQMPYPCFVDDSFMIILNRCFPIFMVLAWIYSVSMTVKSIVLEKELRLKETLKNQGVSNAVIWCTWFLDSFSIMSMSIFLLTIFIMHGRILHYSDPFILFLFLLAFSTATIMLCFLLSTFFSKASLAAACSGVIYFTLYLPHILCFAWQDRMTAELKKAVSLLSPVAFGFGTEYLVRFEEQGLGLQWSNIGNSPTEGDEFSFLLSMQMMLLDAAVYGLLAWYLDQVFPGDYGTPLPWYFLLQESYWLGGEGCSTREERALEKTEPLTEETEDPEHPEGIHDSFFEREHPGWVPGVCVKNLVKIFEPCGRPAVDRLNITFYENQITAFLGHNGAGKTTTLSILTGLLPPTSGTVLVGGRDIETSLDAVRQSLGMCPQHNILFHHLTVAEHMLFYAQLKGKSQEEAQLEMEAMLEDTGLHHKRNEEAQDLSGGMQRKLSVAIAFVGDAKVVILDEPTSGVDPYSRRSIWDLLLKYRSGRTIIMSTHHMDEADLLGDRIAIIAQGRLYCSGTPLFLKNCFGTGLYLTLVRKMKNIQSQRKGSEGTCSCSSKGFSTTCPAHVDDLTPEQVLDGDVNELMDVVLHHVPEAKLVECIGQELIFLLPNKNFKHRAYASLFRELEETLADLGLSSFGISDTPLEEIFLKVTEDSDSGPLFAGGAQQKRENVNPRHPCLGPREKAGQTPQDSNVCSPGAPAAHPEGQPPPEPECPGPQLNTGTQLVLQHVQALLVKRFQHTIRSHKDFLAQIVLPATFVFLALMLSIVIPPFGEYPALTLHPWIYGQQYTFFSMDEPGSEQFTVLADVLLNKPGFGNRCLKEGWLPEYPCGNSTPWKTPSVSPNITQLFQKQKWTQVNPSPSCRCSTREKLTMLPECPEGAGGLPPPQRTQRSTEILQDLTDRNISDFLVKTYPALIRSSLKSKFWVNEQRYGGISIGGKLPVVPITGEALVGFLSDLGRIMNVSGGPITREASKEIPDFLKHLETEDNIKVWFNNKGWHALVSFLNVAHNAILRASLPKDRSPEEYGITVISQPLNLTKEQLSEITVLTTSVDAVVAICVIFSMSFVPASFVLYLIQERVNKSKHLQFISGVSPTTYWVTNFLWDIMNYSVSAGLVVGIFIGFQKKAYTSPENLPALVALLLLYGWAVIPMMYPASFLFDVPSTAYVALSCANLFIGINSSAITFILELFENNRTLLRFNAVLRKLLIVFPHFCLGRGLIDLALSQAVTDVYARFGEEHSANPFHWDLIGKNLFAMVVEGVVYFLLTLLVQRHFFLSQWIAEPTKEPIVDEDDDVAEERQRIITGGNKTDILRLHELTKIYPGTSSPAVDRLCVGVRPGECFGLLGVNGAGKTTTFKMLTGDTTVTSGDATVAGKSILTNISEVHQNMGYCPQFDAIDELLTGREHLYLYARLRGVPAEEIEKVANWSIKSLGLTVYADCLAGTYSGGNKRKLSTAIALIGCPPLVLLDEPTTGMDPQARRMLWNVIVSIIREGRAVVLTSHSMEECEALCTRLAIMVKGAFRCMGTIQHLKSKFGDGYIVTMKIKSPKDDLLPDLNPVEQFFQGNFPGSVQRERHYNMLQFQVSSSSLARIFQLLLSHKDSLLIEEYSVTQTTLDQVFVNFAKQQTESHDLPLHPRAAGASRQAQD
UniProt Q9H6S1, sequence (Q9H6S1 whole entry, looked up): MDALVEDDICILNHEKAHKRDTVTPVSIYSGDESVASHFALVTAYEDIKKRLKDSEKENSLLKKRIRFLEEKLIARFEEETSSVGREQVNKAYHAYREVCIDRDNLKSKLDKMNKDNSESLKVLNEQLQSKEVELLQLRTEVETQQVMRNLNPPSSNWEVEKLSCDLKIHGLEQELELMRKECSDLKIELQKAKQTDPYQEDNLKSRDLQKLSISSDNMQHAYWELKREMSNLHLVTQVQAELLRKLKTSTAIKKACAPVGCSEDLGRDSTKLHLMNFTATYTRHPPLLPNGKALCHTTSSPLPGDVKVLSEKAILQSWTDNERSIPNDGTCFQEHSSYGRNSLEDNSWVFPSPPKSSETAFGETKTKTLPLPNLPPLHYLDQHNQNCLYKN
UniProt Q04771, sequence (Q04771 whole entry, looked up): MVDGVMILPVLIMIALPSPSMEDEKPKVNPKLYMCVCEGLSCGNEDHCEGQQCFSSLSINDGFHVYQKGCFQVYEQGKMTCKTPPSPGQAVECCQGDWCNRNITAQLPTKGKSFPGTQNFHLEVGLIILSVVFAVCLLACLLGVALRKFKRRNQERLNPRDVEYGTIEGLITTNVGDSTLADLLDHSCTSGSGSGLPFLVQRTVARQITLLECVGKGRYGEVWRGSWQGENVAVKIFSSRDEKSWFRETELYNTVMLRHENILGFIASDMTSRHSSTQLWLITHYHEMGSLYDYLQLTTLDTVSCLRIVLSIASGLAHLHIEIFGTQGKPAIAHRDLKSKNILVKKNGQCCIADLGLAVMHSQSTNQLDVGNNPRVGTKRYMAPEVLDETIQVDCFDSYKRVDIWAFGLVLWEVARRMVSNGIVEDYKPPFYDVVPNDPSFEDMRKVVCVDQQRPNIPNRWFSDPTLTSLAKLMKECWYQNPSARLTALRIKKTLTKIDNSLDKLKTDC

Target | log2 fold change [1] | log2 fold change [2] | log2 fold change [3] | log2 fold change [4] | log2 fold change [5] | log2 fold change [6] | log2 fold change [7] | log2 fold change [8] | log2 fold change [9] | log2 fold change [10] | log2 fold change [11] | log2 fold change [12] | log2 fold change [13] | log2 fold change [14] | log2 fold change [15] | log2 fold change [16] | log2 fold change [17] | log2 fold change [18] | log2 fold change [19] | log2 fold change [20]
ARFIP1 isoform 2 (UniProt P53367) | 0.026 | -0.041 | -0.268 | 0.279 | -0.225 | -0.082 | -0.17 | -0.013 | -0.067 | -0.068 | 0.05 | -0.154 | – | – | – | – | – | – | – | –
BRMS1 (UniProt Q9HCU9) | -0.185 | – | – | 0.007 | – | – | -0.074 | – | – | 0.007 | – | 0.042 | 0.001 | -0.017 | 0.106 | 0.066 | – | – | – | –
ALDH2 isoform 2 (UniProt P05091) | – | 0.161 | – | – | – | 0.013 | – | 0.166 | – | – | -0.266 | -0.035 | 0.005 | -0.255 | 0.097 | 0 | 0.06 | -0.003 | – | –
ANGEL1 (UniProt Q9UNK9) | – | – | – | – | 0.024 | – | – | – | – | – | – | – | 0.089 | – | – | – | -0.076 | 0.095 | – | –
BAP18 isoform 3 (UniProt Q8IXM2) | – | – | -0.129 | – | – | – | -0.033 | – | – | 0.12 | – | -0.093 | 0.301 | – | – | – | – | – | – | –
ATF1 (UniProt P18846) | – | -0.098 | -0.052 | – | – | 0.097 | -0.101 | -0.071 | 0.052 | 0.006 | -0.011 | -0.039 | -0.068 | -0.128 | -0.07 | -0.082 | 0.045 | 0.024 | 0.081 | -0.51 (active)
ASB6 (UniProt Q9NWX5) | – | -0.029 | -0.078 | – | 0.298 | 0.008 | -0.214 | -0.083 | -0.034 | 0 | -0.055 | 0.157 | – | 0.124 | -0.094 | -0.029 | -0.033 | 0.031 | – | –
AIF1 (UniProt P55008) | – | 0.025 | 0.15 | – | – | 0.038 | – | 0.083 | – | – | 0.053 | – | – | – | – | 0.052 | 0.032 | -0.046 | – | –
ACTR3B (UniProt Q9P1U1) | – | – | -0.004 | – | 0.407 (active) | – | – | 0.022 | -0.213 | – | -0.056 | -0.021 | -0.01 | – | – | – | 0.037 | -0.01 | – | –
AUH (UniProt Q13825) | 0.184 | – | 0.003 | -0.062 | -0.107 | – | 0.175 | -0.036 | – | 0.034 | 0.056 | -0.071 | 0.152 | 0.065 | -0.005 | -0.074 | -0.055 | 0.006 | 0.016 | 0.009
ARL4A (UniProt P40617) | – | – | – | – | – | – | 0.042 | – | – | 0.094 | – | – | – | – | – | 0.056 | – | – | – | –
ACVR1 (UniProt Q04771) | – | -0.081 | 0 | -0.106 | – | -0.022 | -0.096 | 0.133 | – | -0.13 | -0.004 | 0.248 | -0.042 | 0.029 | 0.122 | -0.156 | -0.095 | -0.156 | 0.047 | -0.371
AARSD1 (UniProt Q9BTE6) | 0.008 | – | 0.08 | 0.165 | -0.659 | – | 0.08 | 0.036 | 0.157 | -0.016 | 0.069 | – | – | 0.014 | -0.042 | -0.071 | – | – | -0.15 | 0.055
ARMC8 isoform 6 (UniProt Q8IUR7) | – | – | -0.088 | – | – | – | – | – | 0.072 | – | – | – | – | – | – | 0.072 | -0.114 | 0.108 | – | –
ABCA4 (UniProt P78363) | – | -0.249 | -0.152 | – | 0.394 | 0.076 | -0.071 | – | 0.014 | -0.007 | – | 0.135 | 0.246 | 0.006 | 0.006 | -0.02 | – | – | 0.277 | 0.031
BRAF, A0A2R8Y8E0 | – | – | 0.143 | – | -0.008 | – | -0.054 | – | -0.027 | -0.326 | – | – | -0.084 | – | – | 0.221 | – | – | – | –
AZI2 (UniProt Q9H6S1) | – | -0.046 | 0.453 (active) | – | – | 0.006 | – | – | 0.227 | – | – | – | -0.078 | -0.12 | 0.012 | – | 0.018 | -0.093 | – | –
ADD1 isoform 4 (UniProt P35611) | – | – | – | – | -0.054 | – | – | – | – | – | – | -0.068 | – | – | – | – | – | – | 0.087 | -0.065
ACOX3 (UniProt O15254) | – | -0.039 | -0.034 | – | 0.138 | 0.042 | 0.555 | -0.106 | 0.116 | 0.144 | 0.41 | – | -0.465 (active) | -0.313 | -0.036 | 0.074 | -0.063 | 0.046 | -0.097 | -0.037
ACTBL2 (UniProt Q562R1) | -0.054 | 0.179 | 0.158 | 0.035 | – | 0.171 | 0.521 | -0.085 | 0.348 | -0.105 | -0.079 | -0.541 | – | -0.711 | 0.239 | 0.533 | 0.432 | 0.15 | – | –
AGAP3 isoform 4 (UniProt Q96P47) | – | -0.233 | -0.033 | – | -0.051 | 0.24 | -0.073 | 0.079 | 0.28 | -0.1 | 0.038 | – | 0.166 | 0.178 | -0.104 | 0.12 | – | – | -0.011 | -0.02
ATXN7L3 isoform 2 (UniProt Q14CW9) | – | 0.098 | -0.038 | – | -0.158 | -0.02 | -0.191 | – | 0.052 | 0.035 | – | – | – | 0.669 (active) | 0 | 0.193 | – | – | – | –
ABHD11 (UniProt Q8NFV4) | -0.022 | – | 0.05 | -0.102 | -0.076 | – | -0.002 | 0.061 | -0.013 | 0.076 | -0.037 | 0.024 | 0.096 | 0.02 | 0.004 | -0.058 | -0.114 | -0.095 | -0.066 | 0.049
ALG14 (UniProt Q96F25) | 0.049 | – | -0.001 | -0.022 | -0.2 | – | 0.112 | -0.19 | 0.074 | 0.077 | 0.168 | -0.467 | -0.027 | -0.173 | 0.028 | -0.091 | 0.091 | -0.002 | -0.14 | -0.109
ARHGAP25 isoform 4 (UniProt P42331) | 0.249 | – | -0.023 | 0.131 | – | – | -0.068 | – | 0.08 | -0.11 | – | 0.085 | 0.079 | 0.168 | 0.212 | -0.123 | 0.02 | -0.212 | -0.128 | -0.077
AKNA (UniProt Q7Z591) | – | -0.017 | -0.074 | – | – | 0.04 | – | 0.205 | – | – | -0.059 | – | – | – | – | – | – | – | -0.066 | 0.01
